This is an account of results in ChEMBL document CHEMBL1157539, “Thousands of chemical starting points for antimalarial lead identification” (Nature, 2010).

For the test, the system named is HepG2. Kind of test: GSK_TCMDC: Percent inhibition of human HepG2 cell line. Test compounds present at 10uM. Type of test: functional.
What is called Inhibition is the drop in the measured response relative to a control, in per cent. The compound `COc1ccc(N2CCN(CCCCNC(=O)c3ccc(NC(=O)c4cccc(Cl)c4)cc3)CC2)c(OC)c1` yielded an Inhibition of 18%. The compound `O=C(O)C(F)(F)F.O=S(=O)(NC1CCN(c2ccnc3cc(Cl)ccc23)C1)c1ccc(C(F)(F)F)cc1` (stereo not drawn) gave an Inhibition of 20%. In turn, `O=C(NCC1CCC(C(=O)NCc2cccc3ccccc23)CC1)c1ccc(O)c(-c2ccc(Cl)c(Cl)c2)c1` (stereo not drawn) showed an Inhibition of 0%.
